The record followed here is PubChem BioAssay (Tox21).

Records with an inconclusive call do not appear. Calls of active or inactive are those of the source. Calls come from the whole dose curve.
% is set by controls: 0 for no effect and ±100 for the full control effect.

The assay can be described thus: qHTS assay for small molecule agonists of the p53 signaling pathway (AID 651631). Note: nearly all actives have a fitted effect of over 15% in size. The conditions noted are these: HCT-116 p53RE-bla reporter, beta-lactamase FRET ratio, 16 h; series mostly up to 73.3 µM; activation: at the top concentration. An excerpt: U.S. Tox21 Program National Center for Advancing Translational Sciences [NCATS] NIH Chemical Genomics Center [NCGC] U.S. Environmental Protection Agency [EPA] National Institutes of Environmental Health Sciences [NIEHS] National Toxicology Program [NTP] U.S. Food and Drug Administration [FDA] Tox21 Assay Overview: p53, a tumor suppressor protein, is activated following cellular insult, including DNA damage and other cellular stresses. The activation of p53 regulates cell fate by inducing DNA repair, cell cycle arrest, apoptosis, or cellular senescence. The activation of p53, therefore, is a good indicator of DNA damage and other cellular stresses. The CellSensor p53RE-bla HCT-116 cell line (Invitrogen) contains a stably integrated beta-lactamase reporter gene under control of the p53 response elements. The activation of the reporter gene under culture conditions can be detected by fluorescence intensity. This cell line was used to screen the Tox21 compound library in a 1536-well plate format and to identify agonists that activate the p53 signaling pathway.
Tox21 Assay Protocol Summary: The p53RE-bla cells were dispensed at 4,000 cells/5 ul/well in 1536-well black wall/clear bottom plates using a Multidrop dispenser. After the assay plates were incubated at a 37 C/5% CO2 incubator for 5 hours, 23 nL of compounds dissolved in DMSO, positive controls or DMSO only was transferred to the assay plate by a pin tool. The plates were incubated at 37 C for 16 hours. After 1 uL of LiveBLAzerTM B/G FRET substrate was added using a Flying Reagent Dispenser, the plates were incubated at room temperature for 2 hours, and fluorescence intensity was measured by an Envision plate reader.
On the technique in general: Quantitative high-throughput screening tests each substance at several concentrations.
Turning to `O=c1[nH]cnc2c1ncn2[C@@H]1O[C@H](CO)[C@@H](O)[C@H]1O`, the “activation” value was 2.26% (inactive).
On to `CCN(CC)CCNC(=O)COc1ccc(Cl)cc1`, for which the “activation” value was -3.97% (inactive).
Consider `CC1=C(O)C(=O)OC1C` (stereo not given), for which the “activation” value was -2.58% (inactive).
For `C1CCOC1`, the “activation” value is -1.78% [at 95.1 µM] (inactive).
Take `CC1=CC(=O)CC(C)(C)C1=O`: the “activation” value was 1.29% [at 95.1 µM] (inactive).
With `CCCN(CCC)C(=O)C(CCC(=O)O)NC(=O)c1ccccc1` (stereo not given), the “activation” value was -3.63% (inactive).
As for `CCCC1CCC(=O)O1` (stereo not given), the “activation” value is -0.665% (inactive).
In the case of `COC(C)CCO` (stereo not given), the “activation” value is 2.83% (inactive).
Same read-out and setting: the figure for `CC(C)NCC(O)COc1ccc(CCOCC2CC2)cc1` (stereo not given) is -2.32% (inactive); for `OCCN1CCN(CCO)CC1` it is -0.334% [at 95.1 µM] (inactive).
Consider `CC(C)=CCC[C@](C)(O)[C@@H]1CC=C(C)CC1`, for which the “activation” value was 3.37% (inactive).
As to `CCCCNCCCC`, the “activation” value was -1.68% (inactive).
As for `CC(C)Nc1nc(N)nc(Cl)n1`, the “activation” value was -1.85% (inactive).
The same measure, in the same setting: the figure for `NC(=O)Cc1cccc(C(=O)c2ccccc2)c1N` is -2.63% (inactive).
Take `CC(C)(C)c1cccc(O)c1`: the “activation” value was 4.09% (inactive).
Same read-out and setting: the figure for `Cc1ccccc1C(=O)Nc1ccc(C(=O)N2CCCC(O)c3cc(Cl)ccc32)c(C)c1` (stereo not given) is -4.9% (inactive).
On the same count and under the same terms, the same measure for `Cc1c(C(=O)NCCO)[n+](=O)c2ccccc2n1[O-]`: 3.15% (inactive); for `COC(=O)C(C)O` (stereo not given): -1.55% [at 95.1 µM] (inactive).
For the compound `Cc1cc2nc(N)sc2cc1C`, the “activation” value is -2.84% [at 95.1 µM] (inactive).
With `C=C(C)C(=O)OCCOP(=O)(O)O`, the “activation” value was -1.18% [at 95.1 µM] (inactive).
Same read-out and setting: the same measure for `O=C(O[C@@H](C(=O)O)[C@@H](OC(=O)c1ccccc1)C(=O)O)c1ccccc1`: -2.61% [at 95.1 µM] (inactive).
With `O=C(O)C(=O)Cc1c[nH]c2ccccc12`, the “activation” value was 3.56% (inactive).
`CN1CCN(c2c(F)cc3c(=O)c(C(=O)O)cn4c3c2SCC4)CC1`: the “activation” value is 3.84% (inactive).
Regarding `NC(Cc1ccc(F)cc1)C(=O)O` (stereo not given), the activation is -4.8% [at 8.3 µM] (inactive).
Same read-out and setting: the same measure for `FC(F)(F)C(F)(F)C(F)(F)C(F)(F)C(F)(F)C(F)(F)C(F)(F)C(F)(F)Br`: -1.3% (inactive); for `CCC(=O)Nc1ccc(O)cc1`: -2.11% (inactive); for `CCOC(=O)[C@H](CCc1ccccc1)N[C@@H](C)C(=O)N1Cc2cc(OC)c(OC)cc2C[C@H]1C(=O)O`: 1.42% (inactive).
The same measure, in the same setting: the same measure for `CN1CCN(c2c(F)cc3c(=O)c(C(=O)O)cn(CCF)c3c2F)CC1`: -1.32% (inactive).
As for `C=Cc1ccccc1`, the Potency entry is “inactive”.
Turning to `COC(=O)c1ccc(OC)cc1`, the “activation” value was -2.07% (inactive).
With `CO[C@@]1(NC(=O)CSCC#N)C(=O)N2C(C(=O)O)=C(CSc3nnnn3C)CS[C@@H]21`, the “activation” value is -2.56% (inactive).
The same measure, in the same setting: the figure for `CC/C=C\CCOC(=O)CCCCC` is 0.9% (inactive); for `CCC1(C)NC(=O)NC1=O` (stereo not given) it is -0.643% (inactive); for `CCN(CC)C(=O)N(CC)CC` it is -1.13% (inactive).
As for `O=C(O)c1ccccc1Nc1cc(Cl)ccc1C(=O)O`, the “activation” value was -0.451% (inactive).
Take `CC(C)S`: the “activation” value was -2.05% [at 95.1 µM] (inactive).
As for `CS(=O)(=O)c1ccc([C@@H](O)[C@@H](CF)NC(=O)C(Cl)Cl)cc1`, the “activation” value was 2.09% [at 34.7 µM] (inactive).
For the compound `O=C1N(c2ccccc2)c2ccccc2C1(Cc1ccncc1)Cc1ccncc1`, the “activation” value was -2.63% (inactive).
As for `ClC(Cl)Cl`, the “activation” value is 2.23% (inactive).
Still for that read-out and setting: the same measure for `Nc1cccc(S(=O)(=O)O)c1`: -2.33% (inactive).
